Screening results: PubChem BioAssay, NMMLSC
In the library only some 2.2% were active in any assay of this set; here they are far more common.
MEKK2wt PB1 HTS: modulators of MEK5 binding to wildtype MEKK2, primary screen, biochemical, multiplex bead flow cytometry, Alexa488-MEK5. Mitogen-activated protein kinase kinase kinase 2 (Homo sapiens), Q9Y2U5. Alexa488-MEK5 binding to MEKK2 WT; actives lie on both sides. binding response (% of control), % at 10 µM. hit rate 1.1% among 290,000. AID 1531, 2009; in the data active = binding response below about 67% or above about 130%
VLA-4 inh: inhibition in human VLA-4 binding assay, primary screen, VLA-4 allosteric modulator project, MLPCN library, flow cytometry, VLA-4 expressing cells; inhibition, % (about 7 µM as worked out from the volumes in the protocol); AID 2557, 2010; hit rate 0.2% among 330,000; ligand binding flow cytometry; Integrin alpha-4 (Homo sapiens), P13612; in the data active = inhibition above about 50%
MEKK2 mut-MEK5: MEK5 binding signal on mutant MEKK2 PB1, primary screen, biochemical, multiplex bead flow cytometry, Alexa488-MEK5; Alexa488-MEK5 binding to MEKK2 mutant; percent response, % at 10 µM; hit rate 0.35% among 290,000; AID 1530, 2009; in the data active = percent response above about 24%, passing the limit was not always enough
MEKK3 PB1 HTS: modulators of MEKK3-MEK5 PB1 binding, primary screen, biochemical, wildtype MEKK3, multiplex bead flow cytometry, Alexa488-MEK5; Mitogen-activated protein kinase kinase kinase 3 (Homo sapiens), Q99759; bead-based flow cytometry, Alexa488-MEK5 binding to MEKK3; actives lie on both sides; 0 = blocked by unlabeled MEK5, 100 = vehicle; binding response (% of control), % at 10 µM; hit rate 1.4% among 290,000;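 active = binding response more than 3 SD above or below the average of its plate-row segment, actives on both sides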;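 also: Alexa488 bead fluorescence after subtracting the streptavidin-only scavenger bead signal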
Target sequence (Q99759 whole entry, looked up): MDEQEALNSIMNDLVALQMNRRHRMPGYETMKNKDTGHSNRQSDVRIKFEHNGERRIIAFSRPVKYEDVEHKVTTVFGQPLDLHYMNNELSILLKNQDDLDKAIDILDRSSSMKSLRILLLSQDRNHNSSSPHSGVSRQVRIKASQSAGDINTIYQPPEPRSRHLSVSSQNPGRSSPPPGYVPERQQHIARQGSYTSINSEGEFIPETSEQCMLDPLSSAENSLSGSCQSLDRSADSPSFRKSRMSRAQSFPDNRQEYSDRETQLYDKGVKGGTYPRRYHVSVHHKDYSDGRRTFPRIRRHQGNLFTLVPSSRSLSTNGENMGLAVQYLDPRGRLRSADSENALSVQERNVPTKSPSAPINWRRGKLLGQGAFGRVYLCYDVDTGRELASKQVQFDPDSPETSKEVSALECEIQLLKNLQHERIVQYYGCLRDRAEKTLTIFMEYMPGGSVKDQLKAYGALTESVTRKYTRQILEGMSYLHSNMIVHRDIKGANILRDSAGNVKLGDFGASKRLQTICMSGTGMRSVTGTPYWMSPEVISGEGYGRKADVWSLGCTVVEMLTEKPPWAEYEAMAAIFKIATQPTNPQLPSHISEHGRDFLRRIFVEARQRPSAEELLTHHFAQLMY
MEKK2wt confirm: modulators of MEK5 binding to wildtype MEKK2, confirmation, biochemical, single concentration, multiplex bead flow cytometry; hit rate 2.4% among 5,900; binding response (% of control), % at 10 µM; AID 1892, 2009; Alexa488-MEK5 binding to MEKK2 WT; actives lie on both sides; shares compounds with MEKK3 PB1 HTS; in the data active = binding response below about 16% or above about 210%; inactive = in between
MEKK2mut confirm: mutant MEKK2 PB1-MEK5 binding signal retest – biochemical, single concentration, multiplex bead flow cytometry, confirmation | hit rate 2% among 5,900 | percent response, % at 10 µM | shares compounds with MEKK3 PB1 HTS | Alexa488-MEK5 binding to MEKK2 mutant; in the data active = percent response mostly above about 71%, no sharp cut-off; inactive = mostly below about 38%;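 also: higher means compound restores mutant binding toward wildtype level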
MEKK3 confirm: MEKK3 wild-type PB1 binding to MEK5, inhibitors, confirmation, biochemical, bead multiplex flow cytometry, single concentration, wildtype; shares compounds with MEKK3 PB1 HTS; hit rate 1.8% among 5,900; Alexa488-MEK5 binding to MEKK3; active compounds read low; binding response (% of control), % at 10 µM;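 active = binding response below 72% of control, or above a set upper limit, though filed actives all read lower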;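 also: 100% = DMSO only wells and 0% = binding blocked by excess unlabeled MEK5; lower values mean stronger disruption of MEK5 binding to MEKK3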
Numbers without * were called inactive; [ ] = dose if it differs, or a comment.

What do the screens show for `COc1cccc(Nc2c3c(nc4c(-c5ccccc5)c(C)nn24)CCC3)c1`?
MEKK2wt PB1 HTS: 115.0; VLA-4 inh: 18.2; MEKK2 mut-MEK5: 1.0; MEKK3 PB1 HTS: 132.0*; MEKK2wt confirm: 30.0; MEKK2mut confirm: -19.0; MEKK3 confirm: 56.0*

How did CCOc1ccc(/C=C2\SC(N3CCc4ccccc4C3)=NC2=O)cc1 do in these assays?
MEKK2wt PB1 HTS: 95.0; VLA-4 inh: 13.5; MEKK2 mut-MEK5: -1.0; MEKK3 PB1 HTS: 132.0

What do the screens show for `Cc1ccc(C(=O)N2CCN=C2SCc2ccc([N+](=O)[O-])cc2)cc1C`?
MEKK2wt PB1 HTS: 82.0; VLA-4 inh: 29.0; MEKK2 mut-MEK5: -4.0; MEKK3 PB1 HTS: 64.0*[inhibitor]; MEKK2wt confirm: 96.0; MEKK2mut confirm: -2.0; MEKK3 confirm: 98.0

How did COc1ccc(CCNC(=O)CN2CCCc3ccccc32)cc1OC do in these assays?
MEKK2wt PB1 HTS: 98.0; VLA-4 inh: 13.0; MEKK2 mut-MEK5: 0.0; MEKK3 PB1 HTS: 98.0

Results for CC1(C)Cc2c(ccc3ccccc23)-c2nnc(-c3cccnc3)n21 ?
MEKK2wt PB1 HTS: -8.0*[inhibitor]; VLA-4 inh: 17.4; MEKK2 mut-MEK5: -22.0; MEKK3 PB1 HTS: 0.0*[inhibitor]; MEKK2wt confirm: 103.0; MEKK2mut confirm: 2.0; MEKK3 confirm: 100.0

Results for OC(CNCC1CCCO1)Cn1c2ccc(Cl)cc2c2cc(Cl)ccc21 (centres undefined) ?
MEKK2wt PB1 HTS: 187.0*; VLA-4 inh: 24.8; MEKK2 mut-MEK5: 34.0; MEKK3 PB1 HTS: 104.0; MEKK2wt confirm: 170.0; MEKK2mut confirm: 49.0; MEKK3 confirm: 113.0

Results for COc1ccc(Cl)cc1NC(=O)NCC1CCN(C(=O)OC(C)(C)C)CC1 ?
MEKK2wt PB1 HTS: 118.0; VLA-4 inh: 3.0; MEKK2 mut-MEK5: 28.0; MEKK3 PB1 HTS: 128.0*; MEKK2wt confirm: 100.0; MEKK2mut confirm: -10.0; MEKK3 confirm: 98.0

What do the screens show for `O=C(Nc1cc(Cl)ccc1N1CCCC1)C1=NN(c2ccccc2)C(=O)CC1`?
MEKK2wt PB1 HTS: 97.0; VLA-4 inh: -2.7; MEKK2 mut-MEK5: 0.0; MEKK3 PB1 HTS: 101.0

How did CC(C)OC(=O)Cc1nc2sc(-c3ccccc3)cc2c(=O)[nH]1 do in these assays?
MEKK2wt PB1 HTS: 98.0; VLA-4 inh: -22.1; MEKK2 mut-MEK5: -4.0; MEKK3 PB1 HTS: 99.0

How did COc1ccc(N2CCN(C(=O)c3ccccc3NC(=O)c3ccccc3)CC2)cc1 do in these assays?
MEKK2wt PB1 HTS: 104.0; VLA-4 inh: 1.0; MEKK2 mut-MEK5: 4.0; MEKK3 PB1 HTS: 105.0

Results for CCCCNC(=O)CCCCn1c(=S)[nH]c2c([nH]c3ccc(OC)cc32)c1=O ?
MEKK2wt PB1 HTS: 97.0; VLA-4 inh: 24.0; MEKK2 mut-MEK5: 1.0; MEKK3 PB1 HTS: 101.0

What do the screens show for `Cn1c(NCc2ccco2)nc2ccccc21`?
MEKK2wt PB1 HTS: 25.0*[inhibitor]; VLA-4 inh: 10.1; MEKK2 mut-MEK5: -22.0; MEKK3 PB1 HTS: 16.0*[inhibitor]; MEKK2wt confirm: 110.0; MEKK2mut confirm: 15.0; MEKK3 confirm: 113.0

How did Cc1nc(NC(=O)c2ccccc2)sc1-c1csc(NCCc2ccccc2)n1 do in these assays?
MEKK2wt PB1 HTS: 69.0; VLA-4 inh: 8.9; MEKK2 mut-MEK5: -14.0; MEKK3 PB1 HTS: 49.0*[inhibitor]; MEKK2wt confirm: 121.0; MEKK2mut confirm: 13.0; MEKK3 confirm: 108.0

How did CC(C)CCN(C(=O)CNC(=O)c1ccco1)C(C(=O)NC1CCCCC1)c1cccnc1 (centres undefined) do in these assays?
MEKK2wt PB1 HTS: 103.0; VLA-4 inh: -4.6; MEKK2 mut-MEK5: 2.0; MEKK3 PB1 HTS: 102.0

Results for COc1cc(C(Nc2ccc(S(=O)(=O)NCC3CCCO3)cc2)C(=O)NC(C)(C)C)cc(OC)c1OC (centres undefined) ?
MEKK2wt PB1 HTS: 121.0; VLA-4 inh: 0.0; MEKK2 mut-MEK5: 30.0; MEKK3 PB1 HTS: 129.0*; MEKK2wt confirm: 102.0; MEKK2mut confirm: 1.0; MEKK3 confirm: 99.0

Results for CC(C)(C)OC(=O)CNC(=O)c1[nH]cnc1C(=O)NC(c1ccccc1)c1ccccc1 ?
MEKK2wt PB1 HTS: 97.0; VLA-4 inh: 16.7; MEKK2 mut-MEK5: -14.0; MEKK3 PB1 HTS: 96.0

Results for CCOc1ccc(NC(=O)c2c(OC)cccc2OC)cc1 ?
MEKK2wt PB1 HTS: 109.0; VLA-4 inh: 4.1; MEKK2 mut-MEK5: 8.0; MEKK3 PB1 HTS: 107.0

What do the screens show for `COc1ccc(C2CC(c3ccccc3OC(C)=O)=NN2C(C)=O)cc1` (centres undefined)?
MEKK2wt PB1 HTS: 92.0; VLA-4 inh: 14.0; MEKK2 mut-MEK5: -4.0; MEKK3 PB1 HTS: 96.0

How did Cc1cc(C)cc(C(=O)NCC(=O)OCC(=O)NC2CC2)c1 do in these assays?
VLA-4 inh: 1.5

Results for NNc1nc2sc3c(c2c(=O)n1Cc1ccccc1)CCC3 ?
MEKK2wt PB1 HTS: 118.0; VLA-4 inh: 9.4; MEKK2 mut-MEK5: 20.0; MEKK3 PB1 HTS: 124.0

How did COc1ccc(NC(=O)N(C)C[C@H]2Oc3ccc(NS(=O)(=O)c4cccs4)cc3C(=O)N([C@@H](C)CO)C[C@@H]2C)cc1 do in these assays?
VLA-4 inh: 10.5

Results for Cc1ccccc1N(CC(=O)NC1CCCC1)C(=O)C1(C)CC(=O)N=C2C=CC(Cl)=CN21 (centres undefined) ?
MEKK2wt PB1 HTS: 99.0; VLA-4 inh: 6.7; MEKK2 mut-MEK5: 1.0; MEKK3 PB1 HTS: 103.0

What do the screens show for `CCCNC(=O)C(Cc1ccccc1)NC(=O)c1ccc(C(F)(F)F)cc1` (centres undefined)?
VLA-4 inh: 13.9

Results for CC12CC3CC(C)(C1)CC(Nc1nc(N4CCOCC4)nc4ccccc14)(C3)C2 ?
MEKK2wt PB1 HTS: 151.0*; VLA-4 inh: -4.9; MEKK2 mut-MEK5: 32.0; MEKK3 PB1 HTS: 114.0; MEKK2wt confirm: 144.0; MEKK2mut confirm: 18.0; MEKK3 confirm: 108.0

Results for O=C1COc2ccc(C(=O)CSc3nnc(Cc4cccs4)n3-c3ccc(Cl)cc3)cc2N1 ?
MEKK2wt PB1 HTS: 65.0; VLA-4 inh: 0.0; MEKK2 mut-MEK5: -24.0; MEKK3 PB1 HTS: 55.0*[inhibitor]; MEKK2wt confirm: 101.0; MEKK2mut confirm: 4.0; MEKK3 confirm: 108.0

How did CCCn1c(=NC(=O)c2ccco2)c(C(=O)OCC)cc2c(=O)n3ccccc3nc21 do in these assays?
MEKK2wt PB1 HTS: -2.0*[inhibitor]; VLA-4 inh: 6.6; MEKK2 mut-MEK5: -26.0; MEKK3 PB1 HTS: 2.0*[inhibitor]; MEKK2wt confirm: 93.0; MEKK2mut confirm: -14.0; MEKK3 confirm: 93.0

Results for O=c1c(Cl)c(Cl)cnn1-c1ccccc1 ?
MEKK2wt PB1 HTS: 108.0; MEKK2 mut-MEK5: 1.0; MEKK3 PB1 HTS: 133.0*; MEKK2wt confirm: 103.0; MEKK2mut confirm: 3.0; MEKK3 confirm: 100.0
